{"source": "PubChem BioAssay (NCATS)", "key": {"[1]": {"assay": "qHTS for Inhibitors of the Functional Ribonucleoprotein Complex (vRNP) of Lassa (LASV) Arenavirus: LASV Primary Screen - GLuc reporter signal (AID 1347082; calls by dose curve; tested in HEK293 reporter line; note: nearly all actives have a fitted effect of over 60% in size; note: potency is the fitted concentration of half-maximal effect)"}, "[2]": {"assay": "qHTS for Inhibitors of the Functional Ribonucleoprotein Complex (vRNP) of Lassa (LASV) Arenavirus: Viability assay - alamar blue signal for LASV Primary Screen (AID 1347083; calls by dose curve; tested in HEK293 reporter line; note: nearly all actives have a fitted effect of over 80% in size; note: potency is the fitted concentration of half-maximal effect)"}, "[3]": {"assay": "Cytotoxicity counterscreen for inhibitors of SARS-CoV-2 cell entry (AID 1645845); note: nearly all actives have a fitted effect of over 50% in size; note: potency is the fitted concentration of half-maximal effect", "outline": "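Counterscreen run in the same HEK293-ACE2 line as the pseudotyped-particle entry assay, without particles. Viability after 48 h at 37 C was read as ATP luminescence, scaled between cell-containing and cell-free wells.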"}, "[4]": {"assay": "Primary qHTS to identify inhibitors of SARS-CoV-2 cell entry (AID 1645846); note: nearly all actives have a fitted effect of over 45% in size; note: potency is the fitted concentration of half-maximal effect", "settings": "activity change, negative = inhibition: at 57.1 µM (top of the series) unless noted", "outline": "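Entry measured by luciferase signal 48 h after adding SARS-CoV-2-S pseudotyped MLV particles to HEK293-ACE2 cells preincubated 1 h with compounds. Normalisation: bald particles and spike particles.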"}, "[5]": {"assay": "qHTS profiling of the MIPE4 collection as inhibitors of Plasmodium falciparum (3D7) proliferation (AID 743344; call rule not given here)", "settings": "P. falciparum 3D7 in erythrocytes, SYBR Green DNA fluorescence, 72 h; at 28.5 µM (top of the series) unless noted", "outline": "(§1)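 Parasite DNA was quantified by SYBR Green I fluorescence (ex 485, em 535 nm) after overnight lysis in saponin/Triton buffer at room temperature. Cultures at 0.3% parasitemia and 2.5% hematocrit were first exposed to compound for 72 h at 37 C; signals were normalised to artemisinin (0.29 uM) and vehicle wells.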"}, "[6]": {"assay": "qHTS profiling of the MIPE4 collection as inhibitors of Plasmodium falciparum (DD2) proliferation (AID 743345; call rule not given here)", "settings": "P. falciparum Dd2 in erythrocytes, SYBR Green DNA, 72 h; at 28.5 µM (top of the series) unless noted", "outline": "as §1"}, "[7]": {"assay": "qHTS profiling of the MIPE4 collection as inhibitors of Plasmodium falciparum (HB3) proliferation (AID 743347; call rule not given here)", "settings": "P. falciparum HB3 in erythrocytes, SYBR Green DNA, 72 h; at 28.5 µM (top of the series) unless noted", "outline": "as §1"}, "[8]": {"assay": "Primary qHTS for inhibitors of SARS-S pseudo-typed particle cell entry (AID 1479145)"}, "[9]": {"assay": "Primary qHTS for Huh7 cytotoxicity: counterscreen for inhibitors of MERS-S pseudotyped particle cell entry (AID 1479147)", "settings": "outcome: at 57.1 µM (top of the series) unless noted"}, "[10]": {"assay": "Primary qHTS for inhibitors of MERS-S pseudo-typed particle cell entry (AID 1479149)"}, "[11]": {"assay": "Primary qHTS for Vero E6 cytotoxicity: counterscreen for inhibitors of SARS-S pseudo-typed particle cell entry (AID 1479150)", "settings": "outcome: at 57.1 µM (top of the series) unless noted"}, "[12]": {"assay": "Validation screen for inhibitors of Lassa infection (AID 463096)"}, "[13]": {"assay": "Inducers of the Endoplasmic Reticulum Stress Response (ERSR) in human glioma: Validation (AID 504836; active = well fitted curve in the direction sought with a large enough effect; an effect the other way counts as inactive or inconclusive)", "outline": "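Stably transfected U87-MG glioma cells carrying a GRP78-based luciferase sensor; 16 h compound incubation. Luminescence end-point read 10 min after Bright-Glo addition at room temperature.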"}, "[14]": {"molecular_target": "Nucleoprotein (Lymphocytic choriomeningitis virus (strain Armstrong)) (UniProt P09992)", "sequence (P09992 whole entry, looked up)": "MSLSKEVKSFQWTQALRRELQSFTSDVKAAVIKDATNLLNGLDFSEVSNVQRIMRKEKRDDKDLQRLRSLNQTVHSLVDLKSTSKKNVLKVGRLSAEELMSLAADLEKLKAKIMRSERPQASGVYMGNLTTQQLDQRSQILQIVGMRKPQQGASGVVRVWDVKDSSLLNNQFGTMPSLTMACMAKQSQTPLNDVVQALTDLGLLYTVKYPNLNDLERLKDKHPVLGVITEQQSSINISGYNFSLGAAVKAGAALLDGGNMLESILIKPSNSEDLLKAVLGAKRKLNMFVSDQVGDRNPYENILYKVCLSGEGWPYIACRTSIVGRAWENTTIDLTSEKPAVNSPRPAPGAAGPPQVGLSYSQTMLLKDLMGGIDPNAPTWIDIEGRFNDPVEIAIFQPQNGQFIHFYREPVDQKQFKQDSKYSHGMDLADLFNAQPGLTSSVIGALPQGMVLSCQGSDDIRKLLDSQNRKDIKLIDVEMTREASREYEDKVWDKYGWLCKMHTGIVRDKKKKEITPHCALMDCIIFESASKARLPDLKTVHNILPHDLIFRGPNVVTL", "assay": "qHTS for Inhibitors of the Functional Ribonucleoprotein Complex (vRNP) of Lymphocytic Choriomeningitis Arenaviruses (LCMV): LCMV Primary Screen - GLuc reporter signal (AID 1347086)"}, "[15]": {"assay": "Confirmatory qHTS to identify inhibitors of SARS-CoV-2 cell entry (AID 1645844)", "outline": "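HEK293-ACE2, overnight seeding; cpd 1 h, 37C/5% CO2; + SARS-CoV-2-S MLV PP (Wuhan-Hu-1, ΔC19); 48 h; Bright-Glo luminescence. Data normalised to S PP and bald PP wells.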"}, "[16]": {"assay": "VSVG counterscreen qHTS to identify inhibitors of SARS-CoV-2 cell entry (AID 1645847)", "outline": "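Luminescence read after 48 h infection at 37 C with VSV-G-pseudotyped MLV particles, following 1 h compound exposure of Expi293F cells stably expressing human ACE2; scaled between bald particle and VSV-G particle wells.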"}, "[17]": {"molecular_target": "Alpha-galactosidase (Coffea arabica) (UniProt Q42656)", "sequence (Q42656 whole entry, looked up)": "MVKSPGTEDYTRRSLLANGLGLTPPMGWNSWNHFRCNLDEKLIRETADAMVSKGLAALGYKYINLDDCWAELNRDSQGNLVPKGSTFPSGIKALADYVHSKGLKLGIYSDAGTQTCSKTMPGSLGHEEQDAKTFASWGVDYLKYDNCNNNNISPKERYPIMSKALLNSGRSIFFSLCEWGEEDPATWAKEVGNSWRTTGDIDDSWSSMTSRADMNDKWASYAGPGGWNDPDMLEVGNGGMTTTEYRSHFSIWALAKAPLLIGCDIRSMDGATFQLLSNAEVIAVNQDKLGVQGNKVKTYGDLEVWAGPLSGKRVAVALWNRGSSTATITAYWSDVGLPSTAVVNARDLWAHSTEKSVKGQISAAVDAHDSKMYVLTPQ", "assay": "Counterscreen for Glucocerebrosidase Inhibitors: qHTS Assay for Coffee Bean alpha-Galactosidase at pH 4.5 (AID 957; active = well fitted curve in the direction sought with a large enough effect; an effect the other way counts as inactive or inconclusive)", "outline": "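Fluorogenic read-out: 4-methylumbelliferone at Ex 365/Em 440 nm after NaOH/glycine stop (pH 10). Enzyme 2 nM, 4-MU-alpha-galactoside 80 uM, citrate buffer pH 4.5, 20 min RT; normalized to no-enzyme and enzyme controls.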"}, "[18]": {"molecular_target": "Alpha-galactosidase (Coffea arabica) (UniProt Q42656)", "assay": "Counterscreen for Glucocerebrosidase Inhibitors: qHTS Assay for Coffee Bean alpha-Galactosidase at pH 5.9 (AID 998; active = well fitted curve in the direction sought with a large enough effect; an effect the other way counts as inactive or inconclusive)", "outline": "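Enzyme 2 nM + cpd (0.7 nM–77 uM titration) + 4-MU-alpha-Gal 80 uM, pH 5.9 citrate/Tween-20, RT 20 min, NaOH/glycine stop pH 10, fluor 365/440. Normalized to no-enzyme and full-activity controls; Hill-fit AC50.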"}}, "note": "Records with an inconclusive call do not appear. A call without a number means that no potency is given here. Calls of active or inactive are those of the source. Unless noted, calls come from the whole dose curve."}
{"smiles": "CNC(=O)c1c(F)cccc1Nc1nc(Nc2cc3c(cc2OC)CCN3C(=O)CN(C)C)nc2[nH]ccc12", "values": [{"measurement": "Potency", "setting": "[1]", "result": "inactive"}, {"measurement": "Potency", "setting": "[2]", "result": "inactive"}, {"measurement": "Potency", "setting": "[3]", "result": "inactive"}, {"measurement": "Potency", "setting": "[4]", "result": "20 µM (active)"}]}
{"smiles": "C[C@H](CCC(=O)O)[C@H]1CC[C@H]2[C@H]3[C@@H](CC[C@]12C)[C@@]1(C)CC[C@@H](O)C[C@H]1C[C@@H]3O", "values": [{"measurement": "parasite growth, % of DMSO control", "setting": "[5]", "result": 8.82, "unit": "%"}, {"measurement": "parasite growth remaining, % of DMSO control (lower = more inhibition)", "setting": "[6]", "result": 12.3, "unit": "%"}, {"measurement": "growth, % of control", "setting": "[7]", "result": 23.1, "unit": "%"}, {"measurement": "Potency", "setting": "[1]", "result": "inactive"}, {"measurement": "Potency", "setting": "[2]", "result": "inactive"}, {"measurement": "Potency", "setting": "[8]", "result": "inactive"}, {"measurement": "outcome", "setting": "[9]", "result": "inactive"}, {"measurement": "Potency", "setting": "[10]", "result": "inactive"}, {"measurement": "outcome", "setting": "[11]", "result": "inactive"}, {"measurement": "Potency", "setting": "[3]", "result": "inactive"}, {"measurement": "activity change, negative = inhibition", "setting": "[4]", "result": 0.336, "unit": "%"}]}
{"smiles": "CCc1ccc(OCc2ccccc2C(=O)Nc2ccc3nc(C)cc(N)c3c2)cc1", "values": [{"measurement": "Potency", "setting": "[1]", "result": "12.2 µM (active)"}, {"measurement": "Potency", "setting": "[2]", "result": "21.7 µM (active)"}, {"measurement": "Potency", "setting": "[3]", "result": "15.8 µM (active)"}, {"measurement": "Potency", "setting": "[4]", "result": "10 µM (active)"}]}
{"smiles": "CCN(CC)CCNC(=O)c1ccc2nc(-c3ccccc3)c(-c3ccc(CN4CCC(n5c(=O)[nH]c6ccccc65)CC4)cc3)nc2c1", "values": [{"measurement": "Potency", "setting": "[1]", "result": "34.3 µM (active)"}, {"measurement": "Potency", "setting": "[2]", "result": "21.7 µM (active)"}, {"measurement": "Potency", "setting": "[3]", "result": "5.62 µM (active)"}, {"measurement": "Potency", "setting": "[4]", "result": "4.47 µM (active)"}]}
{"smiles": "CN(C)C(=O)/N=N/C(=O)N(C)C", "values": [{"measurement": "Potency", "setting": "[12]", "result": "inactive"}, {"measurement": "outcome", "setting": "[13]", "result": "inactive"}, {"measurement": "Potency", "setting": "[1]", "result": "inactive"}, {"measurement": "Potency", "setting": "[2]", "result": "inactive"}, {"measurement": "Potency", "setting": "[14]", "result": "inactive"}]}
{"smiles": "CC(C)c1cc(-c2n[nH]c(=O)n2-c2ccc3c(ccn3C)c2)c(O)cc1O", "values": [{"measurement": "Potency", "setting": "[1]", "result": "0.385 µM (active)"}, {"measurement": "Potency", "setting": "[2]", "result": "0.243 µM (active)"}, {"measurement": "Potency", "setting": "[14]", "result": "0.306 µM (active)"}, {"measurement": "activity change, negative = inhibition", "setting": "[4]", "result": -96, "unit": "%"}]}
{"smiles": "COc1cc(Nc2ncc(F)c(Nc3ccc4c(n3)N(COP(=O)(O)O)C(=O)C(C)(C)O4)n2)cc(OC)c1OC", "values": [{"measurement": "Potency", "setting": "[1]", "result": "inactive"}, {"measurement": "Potency", "setting": "[2]", "result": "2.43 µM (active)"}, {"measurement": "Potency", "setting": "[3]", "result": "inactive"}]}
{"smiles": "Cc1cc(OCCCS(C)(=O)=O)cc(C)c1-c1cccc(COc2ccc3c(c2)OC[C@H]3CC(=O)O)c1", "values": [{"measurement": "Potency", "setting": "[1]", "result": "inactive"}, {"measurement": "Potency", "setting": "[2]", "result": "inactive"}, {"measurement": "Potency", "setting": "[14]", "result": "inactive"}, {"measurement": "Potency", "setting": "[3]", "result": "inactive"}]}
{"smiles": "Cc1ccc2nc(NCCN)c3ncc(C)n3c2c1", "values": [{"measurement": "Potency", "setting": "[1]", "result": "17.2 µM (active)"}, {"measurement": "Potency", "setting": "[2]", "result": "19.3 µM (active)"}, {"measurement": "Potency", "setting": "[15]", "result": "19.2 µM (active)"}, {"measurement": "Potency", "setting": "[16]", "result": "13.6 µM (active)"}]}
{"smiles": "O=C1c2ccccc2-c2n[nH]c3cccc1c23", "values": [{"measurement": "outcome", "setting": "[17]", "result": "inactive"}, {"measurement": "outcome", "setting": "[18]", "result": "inactive"}, {"measurement": "outcome", "setting": "[13]", "result": "inactive"}, {"measurement": "Potency", "setting": "[1]", "result": "inactive"}, {"measurement": "Potency", "setting": "[2]", "result": "30.6 µM (active)"}, {"measurement": "Potency", "setting": "[14]", "result": "inactive"}, {"measurement": "Potency", "setting": "[3]", "result": "inactive"}]}
{"smiles": "N=c1ccn2c(n1)O[C@H]1[C@H](O)[C@@H](CO)O[C@H]12", "values": [{"measurement": "outcome", "setting": "[13]", "result": "inactive"}, {"measurement": "Potency", "setting": "[1]", "result": "inactive"}, {"measurement": "Potency", "setting": "[2]", "result": "inactive"}, {"measurement": "Potency", "setting": "[14]", "result": "inactive"}]}
{"smiles": "O=c1[nH]c(=O)n([C@H]2C[C@@H](O)[C@@H](CO)O2)cc1C=CBr", "values": [{"measurement": "outcome", "setting": "[13]", "result": "inactive"}, {"measurement": "parasite growth, % of DMSO control", "setting": "[5]", "result": 139, "unit": "%"}, {"measurement": "parasite growth remaining, % of DMSO control (lower = more inhibition)", "setting": "[6]", "result": 118, "unit": "%"}, {"measurement": "growth, % of control", "setting": "[7]", "result": 652, "unit": "%"}, {"measurement": "Potency", "setting": "[1]", "result": "inactive"}, {"measurement": "Potency", "setting": "[2]", "result": "inactive"}, {"measurement": "Potency", "setting": "[14]", "result": "inactive"}]}
